About 2,600 (16%) of roughly 16,000 compounds were called active. Roughly 20% stayed inconclusive and do not appear here. Calls follow the shape of the dose curve; as a rule, active = well fitted curve in the direction sought with a large enough effect; inconclusive = small, poorly fitted or top-dose-only effect, or effect the other way; inactive = no such curve, though single readings can be large or run the other way. These entries were drawn from the full list.
% is scaled to controls: 0 for no effect and ±100 for the full control effect.

In this test the target is Cytochrome P450 2D6 (Homo sapiens) (UniProt P10635). In words: Cytochrome panel assay with activity outcomes. The note with it: recombinant CYP, pro-luciferin dealkylation, luminescence, p450-cyp2d6; series mostly up to 57.1 µM; activity, negative = inhibition: at the top concentration.
Cytochrome P450 2D6 (Homo sapiens), sequence (P10635 whole entry, looked up): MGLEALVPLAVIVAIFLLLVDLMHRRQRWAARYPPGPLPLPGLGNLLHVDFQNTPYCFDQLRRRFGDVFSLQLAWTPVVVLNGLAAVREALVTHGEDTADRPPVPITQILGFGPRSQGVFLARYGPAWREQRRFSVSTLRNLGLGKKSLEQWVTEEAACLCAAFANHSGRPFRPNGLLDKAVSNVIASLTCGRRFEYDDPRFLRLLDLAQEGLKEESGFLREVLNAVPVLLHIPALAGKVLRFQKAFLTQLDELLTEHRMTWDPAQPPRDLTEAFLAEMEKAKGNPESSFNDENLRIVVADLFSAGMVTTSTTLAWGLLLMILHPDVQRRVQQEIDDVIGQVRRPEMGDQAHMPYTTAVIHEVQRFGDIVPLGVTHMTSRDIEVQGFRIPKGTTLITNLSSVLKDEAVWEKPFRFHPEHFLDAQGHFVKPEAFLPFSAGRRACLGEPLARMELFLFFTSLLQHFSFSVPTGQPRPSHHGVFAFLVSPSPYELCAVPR
On to `COc1cccc([C@@H]2Oc3ccc(OC)cc3/C(=N/OC[C@@H](C)[C@H](OCc3ccccc3)C(C)C)[C@@H]2O)c1`, for which the activity, negative = inhibition was 0.0498% [at 11.4 µM] (inactive).

For the compound `Cc1ccc(C(=O)NC(=S)Nc2cccc3nsnc23)cc1`, the “activity, negative = inhibition” value was 28.9% (inactive).

In the case of `COCCNC(=O)CCn1nc(-c2ccc(Cl)cc2)ccc1=O`, the “activity, negative = inhibition” value was -2.97% (inactive).

On to `S=C(CSc1ccccc1)Nc1cccc2ccccc12`, for which the activity, negative = inhibition is -5.75% [at 11.4 µM] (inactive).

`Cc1cc(C)cc(OCC(=O)NNC(=O)c2cc(C)[nH]n2)c1`: the “activity, negative = inhibition” value is 2.9% (inactive).

For the compound `CC(C)c1ccc(CNc2cc(N3CCCC3)ccc2[N+](=O)[O-])cc1`, the “activity, negative = inhibition” value is -12.9% (inactive).

Take `COC(=O)[C@@H]1C[C@H]1[C@@H](NC(=O)c1cc(C)nn1C)c1ccccc1`: the AC50 is 12.6 µM (active).

On to `COc1nc(OCCNC(C)=O)nc(N(C)C)n1`, for which the “activity, negative = inhibition” value is 6.28% (inactive).

For the compound `Cc1cc(C(=O)Nc2ccc(N3CCOCC3)cc2)c2ccccc2n1`, the AC50 is 14.1 µM (active).

In the case of `O=C(c1cc(C(F)(F)F)cc(C(F)(F)F)c1)N1CCC2(CCCN(Cc3ccncc3)C2)CC1`, the “activity, negative = inhibition” value is -9.54% (inactive).

As for `COc1ccc(CC(=O)NC(=S)Nc2ccc(S(=O)(=O)NC(C)(C)C)cc2)cc1`, the “activity, negative = inhibition” value was 17.1% (inactive).

For the compound `CNCCC=C1c2ccccc2C=Cc2ccccc21`, the AC50 is 5.01 µM (active).

For `Cc1noc(C)c1-c1nc(Nc2ccccc2)c2ccccc2n1`, the “activity, negative = inhibition” value is 6.91% (inactive).

With `COc1ccc(NC(=O)c2ccc(-c3ccc(-c4noc(C)n4)cc3C)cc2)cc1OCCN(C)C`, the AC50 is 12.6 µM (active).

On to `CCCS(=O)(=O)N1CCCC(C(=O)NCCN2CCOCC2)C1` (stereo unspecified), for which the AC50 result was “inactive”.

`Cc1ccc(S(=O)(=O)CC(O)CN2CCCC2=O)cc1` (stereo unspecified): the “activity, negative = inhibition” value is -5.29% (inactive).

As for `C[C@@H]1O[C@H](O[C@@H]2[C@@H](Oc3cc(O)c4c(c3)O[C@H](c3ccc(O)cc3)CC4=O)O[C@@H](CO)[C@@H](O)[C@H]2O)[C@@H](O)[C@H](O)[C@@H]1O`, the activity, negative = inhibition is 2% [at 25.6 µM] (inactive).

Turning to `CC(C)OC(=O)C(CC(=O)O)N1CCOCC1` (stereo unspecified), the “activity, negative = inhibition” value was 5.53% (inactive).

For the compound `Cc1cc2nc(SCCOC(=O)Nc3ccc(Cl)cc3)nc(C)c2cc1C`, the AC50 is 8.91 µM (active).

For `Cc1ccc(-c2csc(NC(=S)NC(=O)/C=C/c3ccco3)n2)cc1`, the “activity, negative = inhibition” value was 15.4% (inactive).

Regarding `COc1ccc(-n2c(=O)c(-c3ccc(Cl)cc3)nc3cnc(N4CCNCC4)nc32)cc1`, the “activity, negative = inhibition” value is -4.61% (inactive).

As for `COc1ccc(Oc2ncc3nc(CCc4ccccc4)c(=O)n(C4CC4)c3n2)cc1`, the “activity, negative = inhibition” value was -13.8% (inactive).

Consider `NS(=O)(=O)c1ccc(NC(=O)Nc2cccc3ccccc23)cc1`, for which the activity, negative = inhibition is -5.78% [at 11.4 µM] (inactive).

In the case of `COc1ccc(N(CC(=O)NCc2cccc(OC)c2)S(=O)(=O)c2c(C)noc2C)cc1`, the AC50 is 14.1 µM (active).

`OC[C@@H]1O[C@@H](n2cnc3cncnc32)[C@@H](O)[C@H]1O`: the “activity, negative = inhibition” value was -2.03% (inactive).

Consider `S=C1SCN(CCN2CCOCC2)CN1Cc1ccccc1`, for which the AC50 is 12.6 µM (active).

`CN1CCN(c2ncnc3ccc(-c4cccc(NS(C)(=O)=O)c4)cc23)CC1`: the “activity, negative = inhibition” value was 3.66% (inactive).

`COc1ccc(C2=CSC(/N=C/c3ccc(F)cc3)=NN2)cc1`: the “activity, negative = inhibition” value is 9.92% (inactive).

`CN(C)S(=O)(=O)Oc1ccccc1C(=O)Nc1cccc(C(F)(F)F)c1`: the “activity, negative = inhibition” value was 5.28% (inactive).

In the case of `O=C(CNC(=O)c1ccc([N+](=O)[O-])cc1)c1ccccc1`, the “activity, negative = inhibition” value was 3.96% (inactive).

As for `C=C(C)COc1ccc(-c2n[nH]c(C)c2-c2ccc(OC)cc2)c(O)c1`, the “activity, negative = inhibition” value was -87.9% (inactive).

Turning to `CCOC(=O)c1c(NC(=O)/C=C/c2ccc3c(c2)OCO3)sc(C)c1CC`, the “activity, negative = inhibition” value was -4.86% (inactive).

For `CC(=O)N1CCC2(CC1)CN(c1ccccc1)C2`, the “activity, negative = inhibition” value was 3.1% (inactive).

In the case of `CCOC(=O)c1c2c(n3ccccc13)C(=O)c1ccccc1C2=O`, the activity, negative = inhibition was 5.34% [at 11.4 µM] (inactive).

Regarding `CC1(C)CC(=O)C(C=NCCN2CCN(C(=S)Nc3ccc(F)cc3)CC2)=C(O)C1`, the “activity, negative = inhibition” value was -0.562% (inactive).

In the case of `COc1ccc(-c2cc(C(=O)Nc3nc4c(C)cccc4s3)c3ccccc3n2)cc1OC`, the “activity, negative = inhibition” value is -7.95% (inactive).

In the case of `CCCNC(=O)OC[C@@H]1O[C@H](CCO/N=C\c2ccc(C(=O)N3[C@H](c4ccc(C)cc4)[C@@H](C)CC[C@H]3C(=O)OC)cc2)C=C[C@@H]1Oc1ccc(OC)cc1`, the activity, negative = inhibition was 9.53% [at 11.4 µM] (inactive).

As for `COc1ccc(NC(=O)N2CCCC3(CCN(C(=O)c4csnn4)CC3)C2)cc1`, the “activity, negative = inhibition” value is -0.507% (inactive).

Consider `COc1ccc2cc3cc(C(=O)NCCCN4CCOCC4)oc3nc2c1`, for which the “activity, negative = inhibition” value is -4.17% (inactive).

Take `CC(C)=NNc1ncnc2nc[nH]c12`: the activity, negative = inhibition was 12.8% [at 11.4 µM] (inactive).

Turning to `Cn1c(CCC(=O)Nc2ccc(N3CCOCC3)cc2)nc(=O)c2ccccc21`, the “activity, negative = inhibition” value was -12.1% (inactive).

As to `O=C(CSc1ccccc1C(=O)O)NCc1ccco1`, the “activity, negative = inhibition” value is 32.7% (inactive).

On to `O=c1[nH]c(=O)n([C@@H]2C[C@H](O)[C@H](CO)O2)cc1I`, for which the activity, negative = inhibition was 3.14% [at 25.6 µM] (inactive).

Take `C=CCN(CC=C)C(=S)Nc1ccccc1`: the “activity, negative = inhibition” value is -8.91% (inactive).

Take `c1ccc(Cn2c(CN3CCCC3)nc3ccccc32)cc1`: the AC50 is 8.91 µM (active).

Take `Nc1ccn([C@@H]2CC[C@H](CO)O2)c(=O)n1`: the AC50 result was “inactive”.

`COc1ccc(-n2c(-c3cnccn3)n[nH]c2=S)cc1`: the “activity, negative = inhibition” value was -9.31% (inactive).

For `Cc1ccc(NC(=O)C2C3CCCC2C3c2ccccc2)cc1C` (stereo unspecified), the “activity, negative = inhibition” value was 12.5% (inactive).

For `O=C1Nc2ccccc2Nc2ncccc21`, the “activity, negative = inhibition” value was 15.5% (inactive).

Regarding `C[C@H]1/C=C\CC(=O)OC[C@H](C)C(=O)N2CCC[C@@H]2C(=O)OC1`, the activity, negative = inhibition is -8.94% [at 11.4 µM] (inactive).

Consider `COc1ccc(-c2noc(C3CCCN(C(=O)c4ccccc4OC)C3)n2)cc1OC` (stereo unspecified), for which the “activity, negative = inhibition” value was -13.3% (inactive).

For `Cc1c(Cl)cccc1NC(=O)c1ccc(-n2ccnc2)nc1`, the AC50 was 0.0316 µM (active).

On to `CC(C)CCn1nnnc1C(c1ccc(F)cc1)N1CCN(C(=O)c2ccco2)CC1` (stereo unspecified), for which the AC50 was 14.1 µM (active).

Turning to `CN(C)c1ncc2nc(-c3ccc(Cl)cc3)c(=O)n(Cc3cccs3)c2n1`, the “activity, negative = inhibition” value is 0.505% (inactive).

In the case of `CC(=O)CCCCn1c(=O)c2c(ncn2C)n(C)c1=O`, the activity, negative = inhibition is 1.46% [at 25.6 µM] (inactive).

Take `COc1cccc2c1C(=O)c1c(O)c3c(c(O)c1C2=O)C[C@@](O)(C(=O)CO)C[C@H]3O[C@H]1C[C@@H](N)[C@H](O)[C@@H](C)O1.[W]`: the activity, negative = inhibition was 4.97% [at 11.4 µM] (inactive).

For the compound `O=C(O)C1C2C=CC3(CN(Cc4ccccn4)C(=O)C13)O2` (stereo unspecified), the “activity, negative = inhibition” value was -2.08% (inactive).

For the compound `O=C(O)CCCSc1nc2ccccc2s1`, the activity, negative = inhibition was -8.66% [at 11.4 µM] (inactive).

`Fc1ccc(COc2ccc(Br)cc2CNCc2ccncc2)cc1`: the AC50 was 0.126 µM (active).

With `CCOc1ncccc1C(=O)OCC(=O)Nc1cc(C)ccc1C`, the “activity, negative = inhibition” value is -28.7% (inactive).

Regarding `COC(=O)Nc1nc2ccc(C(=O)c3cccs3)cc2[nH]1`, the “activity, negative = inhibition” value was 0.0102% (inactive).

A word on the AC50: it is the concentration giving half of the maximal activity seen.

For the origin of these results see PubChem BioAssay AID1851 (National Center for Advancing Translational Sciences (NCATS), 2009).
